According to PubChem BioAssay (Tox21):
Values joined by “and” are separate entries in the source; they are usually repeats but may differ in a detail not shown here. Equal values may be shown once. Inconclusive results are not listed. A call without a number means that no potency is given here. Some compounds were tested as several samples or in several runs, with calls that do not always agree. Active and inactive are the calls of the source. Unless noted, calls follow the shape of the dose curve; as a rule, active = well fitted curve in the direction sought with a large enough effect in the repeat runs; inconclusive = weak or mixed curves; inactive = no such curve, though single readings can be large; an effect the other way counts as inactive or inconclusive.

Legend:
[1] = qHTS assay to identify small molecule antagonists of the progesterone receptor (PR) signaling pathway - cell viability counter screen (AID 1346798); also: nearly all actives have a fitted effect of over 50% in size; also: potency is read from the fitted curve at half-maximal effect
Method in brief: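 PR-UAS-bla HEK293T cells in medium with 2% charcoal-stripped FBS were treated with compounds plus R5020 for 16 hr at 37C. Cell viability was then read by CellTiter-Glo luminescence after 30 min at room temperature in the same wells.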

[2] = qHTS assay to identify small molecule agonists of the progesterone receptor (PR) signaling pathway - cell viability counter screen (AID 1346799; calls by dose curve; also: nearly all actives have a fitted effect of over 45% in size)
Method in brief: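 PR-UAS-bla HEK293T cells, 3,000 per well in medium with 2% charcoal-stripped FBS, were preincubated 6 hr at 37C, then exposed to compounds for 16 hr; viability was read as CellTiter-Glo luminescence after 30 min at room temperature.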

[3] = qHTS assay to identify small molecule agonists of the TGF-beta/Smad signaling pathway - cell viability counter screen (AID 1346829); also: top concentration of the series differs between compounds; nearly all actives have a fitted effect of over 45% in size
Method in brief: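 HEK 293T SBE-bla line, 5 hr compound exposure at 37 C, multiplexed CellTiter-Glo viability read by luminescence.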

[4] = qHTS assay to identify small molecule agonists of the TGF-beta/Smad signaling pathway (AID 1346859; active = well fitted activation curve with a large enough effect in the signal ratio in the repeat runs, not every such curve was filed as active; the % refers to the signal ratio; also: series mostly up to about 77 µM)
Method in brief: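 HEK 293T cells stably carrying a beta-lactamase reporter driven by the Smad binding element were seeded overnight, exposed to DMSO-dissolved compounds for 5 hr at 37 C, 5% CO2, then loaded with FRET substrate for 2 hr at room temperature.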

[5] = biological target: Thyrotropin-releasing hormone receptor (Homo sapiens) (UniProt P34981); test: qHTS assay to identify small molecule antagonists of the thyrotropin-releasing hormone receptor (TRHR) signaling pathway (AID 1346877; active = well fitted inhibition curve with a large enough effect in the repeat runs, not every such curve was filed as active; also: series mostly up to about 51 µM)
Sequence of Thyrotropin-releasing hormone receptor (Homo sapiens) (P34981 whole entry, looked up): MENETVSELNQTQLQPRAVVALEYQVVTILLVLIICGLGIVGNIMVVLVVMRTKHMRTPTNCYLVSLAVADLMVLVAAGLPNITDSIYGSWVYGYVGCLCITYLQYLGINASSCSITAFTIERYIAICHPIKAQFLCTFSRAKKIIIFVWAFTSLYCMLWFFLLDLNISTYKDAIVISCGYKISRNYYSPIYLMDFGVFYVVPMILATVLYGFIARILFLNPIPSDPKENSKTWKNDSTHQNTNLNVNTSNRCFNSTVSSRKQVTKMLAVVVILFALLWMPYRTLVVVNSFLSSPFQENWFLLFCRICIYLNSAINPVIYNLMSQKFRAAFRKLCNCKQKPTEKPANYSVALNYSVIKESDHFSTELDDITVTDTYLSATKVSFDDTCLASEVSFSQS
Method in brief: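 Cells (TRHR-HEK293) are plated and kept 18 h at 37 °C/5% CO2. A calcium-sensitive dye is added for 2 h, compound follows for 5 min at room temperature, and TRH is then given at 1 nM final.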

[6] = biological target: Thyrotropin-releasing hormone receptor (Homo sapiens) (UniProt P34981); test: qHTS assay to identify small molecule agonists of the thyrotropin-releasing hormone receptor (TRHR) signaling pathway (AID 1346891; calls by dose curve; also: series mostly up to about 58 µM)
Method in brief: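 TRHR-expressing HEK293 cells were plated 18 h at 37 °C/5% CO2, loaded with calcium dye 2 h at 37 °C, then given compound in DMSO; fluorescence was read kinetically for 3 min at 1 s intervals.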

[7] = Human pregnane X receptor (PXR) small molecule agonists, qHTS cell viability counter screen (AID 1346977); also: nearly all actives have a fitted effect of over 50% in size; also: potency is read from the fitted curve at half-maximal effect
Method in brief: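 PXR-Luc HepG2 cells in medium with 5% charcoal-stripped FBS were pre-incubated 5hr, then exposed to compounds for 24hr at 37C. Viability was read in the same wells by CellTiter-Fluor fluorescence, reagent added after 23hr with a 1hr incubation.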

[8] = Caspase-3/7 induction in HepG2 cells by small molecules, qHTS assay (AID 1346978); also: nearly all actives have a fitted effect of over 15% in size; also: potency is read from the fitted curve at half-maximal effect
Method in brief: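 Wild-type HepG2 cells, 2,000/well, settled 5 hr at 37 C and 5% CO2, then compound-treated for 17 hr; caspase-3/7 activity read by luminescent Caspase-Glo 3/7 after 30 min at room temperature.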

[9] = Caspase-3/7 induction in CHO-K1 cells by small molecules, qHTS cell viability counter screen (AID 1346979); also: nearly all actives have a fitted effect of over 35% in size
Method in brief: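 Wild-type CHO-K1 cells were seeded at 1,500 per well, rested 5hr at 37 C, then exposed to compounds in DMSO. After 16hr, CellTiter-Fluor reagent was added and fluorescence read 1hr later as the viability measure.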

[10] = Caspase-3/7 induction in HepG2 cells by small molecules, qHTS cell viability counter screen (AID 1346981); also: series mostly up to about 92 µM; nearly all actives have a fitted effect of over 30% in size
Method in brief: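 Steps: seed 2,000 HepG2 cells per well; incubate 5 hr at 37 C; pin-add compounds in DMSO; incubate 16 hr; add CellTiter-Fluor; after 1 hr at 37 C and 5% CO2, read fluorescence.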

[11] = biological target: Cytochrome P450 2D6 (Homo sapiens) (UniProt P10635); test: Cytochrome P450 Family 2 Subfamily D Member 6 (CYP2D6) small molecule antagonists: luciferase reporter qHTS assay (AID 1671196); also: series mostly up to about 120 µM; nearly all actives have a fitted effect of over 50% in size
Sequence of Cytochrome P450 2D6 (Homo sapiens) (P10635 whole entry, looked up): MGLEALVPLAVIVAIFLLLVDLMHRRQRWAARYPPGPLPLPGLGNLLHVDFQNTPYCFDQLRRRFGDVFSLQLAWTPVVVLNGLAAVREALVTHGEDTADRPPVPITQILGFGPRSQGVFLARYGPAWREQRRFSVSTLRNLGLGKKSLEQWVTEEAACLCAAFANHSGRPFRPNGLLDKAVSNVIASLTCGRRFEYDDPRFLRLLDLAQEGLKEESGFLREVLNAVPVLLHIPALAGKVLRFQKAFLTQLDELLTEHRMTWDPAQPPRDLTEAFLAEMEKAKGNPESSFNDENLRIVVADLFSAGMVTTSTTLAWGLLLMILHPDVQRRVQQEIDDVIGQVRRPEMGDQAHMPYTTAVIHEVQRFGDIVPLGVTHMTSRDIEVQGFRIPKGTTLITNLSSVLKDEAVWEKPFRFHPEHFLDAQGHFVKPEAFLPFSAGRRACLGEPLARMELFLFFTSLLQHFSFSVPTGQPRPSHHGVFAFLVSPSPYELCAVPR
Method in brief: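 P450-Glo format: CYP2D6 converts a proluciferin substrate to luciferin in an NADPH-driven reaction lasting 1 h at room temperature. Light output, proportional to CYP2D6 activity, reflects interference by test chemicals.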

[12] = biological target: Cytochrome P450 2C19 (Homo sapiens) (UniProt P33261); test: Cytochrome P450 Family 2 Subfamily C Member 19 (CYP2C19) small molecule antagonists: luciferase reporter qHTS assay (AID 1671197); also: nearly all actives have a fitted effect of over 65% in size; also: potency is read from the fitted curve at half-maximal effect
Sequence of Cytochrome P450 2C19 (Homo sapiens) (P33261 whole entry, looked up): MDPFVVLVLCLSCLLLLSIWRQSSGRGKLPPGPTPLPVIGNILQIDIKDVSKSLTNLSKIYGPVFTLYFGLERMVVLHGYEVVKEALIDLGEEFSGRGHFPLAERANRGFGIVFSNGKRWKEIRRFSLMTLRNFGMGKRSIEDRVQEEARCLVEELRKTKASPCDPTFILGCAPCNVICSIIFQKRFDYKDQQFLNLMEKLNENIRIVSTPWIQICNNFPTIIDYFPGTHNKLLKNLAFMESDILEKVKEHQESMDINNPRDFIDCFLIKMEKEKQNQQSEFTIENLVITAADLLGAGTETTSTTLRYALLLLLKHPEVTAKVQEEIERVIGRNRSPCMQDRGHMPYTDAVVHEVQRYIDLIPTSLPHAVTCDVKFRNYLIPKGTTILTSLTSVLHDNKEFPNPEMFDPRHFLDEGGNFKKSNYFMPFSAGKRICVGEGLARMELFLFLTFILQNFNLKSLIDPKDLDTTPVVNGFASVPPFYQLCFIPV
Method in brief: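 First, compounds are pinned into enzyme-substrate mix and held 10 min at room temperature. Second, NADPH regeneration solution is added and plates incubate 1 h at 37C. Third, detection reagent is added and luminescence read after 20 min.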

[13] = biological target: Cytochrome P450 1A2 (Homo sapiens) (UniProt P05177); test: Cytochrome P450 Family 1 Subfamily A Member 2 (CYP1A2) small molecule antagonists: luciferase reporter qHTS assay (AID 1671199); also: nearly all actives have a fitted effect of over 50% in size; also: potency is read from the fitted curve at half-maximal effect
Sequence of Cytochrome P450 1A2 (Homo sapiens) (P05177 whole entry, looked up): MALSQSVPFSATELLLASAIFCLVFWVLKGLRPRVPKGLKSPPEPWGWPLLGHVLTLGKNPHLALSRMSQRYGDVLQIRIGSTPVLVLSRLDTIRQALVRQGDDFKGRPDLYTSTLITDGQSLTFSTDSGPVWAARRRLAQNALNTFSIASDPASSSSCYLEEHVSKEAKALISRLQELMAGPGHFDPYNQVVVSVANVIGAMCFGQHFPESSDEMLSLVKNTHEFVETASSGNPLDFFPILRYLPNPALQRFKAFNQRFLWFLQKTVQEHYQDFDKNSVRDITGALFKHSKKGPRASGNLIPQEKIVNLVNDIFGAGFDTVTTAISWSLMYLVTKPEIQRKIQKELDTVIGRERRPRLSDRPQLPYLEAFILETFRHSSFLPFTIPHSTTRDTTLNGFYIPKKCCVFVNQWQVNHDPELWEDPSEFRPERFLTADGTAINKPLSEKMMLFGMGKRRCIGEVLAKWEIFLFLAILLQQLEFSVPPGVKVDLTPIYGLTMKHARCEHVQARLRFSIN
Method in brief: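 Inhibition of CYP1A2 conversion of proluciferin to luciferin, detected by luminescence. Reaction run 1 h at room temperature with NADPH regeneration after brief compound preincubation.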

[14] = biological target: Voltage-gated inwardly rectifying potassium channel KCNH2 (Homo sapiens) (UniProt Q12809); test: Human Ether-a-go-go-Related Gene (hERG) channel small molecule antagonists: fluorescence cell-based qHTS assay (AID 1671200)
Sequence of Voltage-gated inwardly rectifying potassium channel KCNH2 (Homo sapiens) (Q12809 whole entry, looked up): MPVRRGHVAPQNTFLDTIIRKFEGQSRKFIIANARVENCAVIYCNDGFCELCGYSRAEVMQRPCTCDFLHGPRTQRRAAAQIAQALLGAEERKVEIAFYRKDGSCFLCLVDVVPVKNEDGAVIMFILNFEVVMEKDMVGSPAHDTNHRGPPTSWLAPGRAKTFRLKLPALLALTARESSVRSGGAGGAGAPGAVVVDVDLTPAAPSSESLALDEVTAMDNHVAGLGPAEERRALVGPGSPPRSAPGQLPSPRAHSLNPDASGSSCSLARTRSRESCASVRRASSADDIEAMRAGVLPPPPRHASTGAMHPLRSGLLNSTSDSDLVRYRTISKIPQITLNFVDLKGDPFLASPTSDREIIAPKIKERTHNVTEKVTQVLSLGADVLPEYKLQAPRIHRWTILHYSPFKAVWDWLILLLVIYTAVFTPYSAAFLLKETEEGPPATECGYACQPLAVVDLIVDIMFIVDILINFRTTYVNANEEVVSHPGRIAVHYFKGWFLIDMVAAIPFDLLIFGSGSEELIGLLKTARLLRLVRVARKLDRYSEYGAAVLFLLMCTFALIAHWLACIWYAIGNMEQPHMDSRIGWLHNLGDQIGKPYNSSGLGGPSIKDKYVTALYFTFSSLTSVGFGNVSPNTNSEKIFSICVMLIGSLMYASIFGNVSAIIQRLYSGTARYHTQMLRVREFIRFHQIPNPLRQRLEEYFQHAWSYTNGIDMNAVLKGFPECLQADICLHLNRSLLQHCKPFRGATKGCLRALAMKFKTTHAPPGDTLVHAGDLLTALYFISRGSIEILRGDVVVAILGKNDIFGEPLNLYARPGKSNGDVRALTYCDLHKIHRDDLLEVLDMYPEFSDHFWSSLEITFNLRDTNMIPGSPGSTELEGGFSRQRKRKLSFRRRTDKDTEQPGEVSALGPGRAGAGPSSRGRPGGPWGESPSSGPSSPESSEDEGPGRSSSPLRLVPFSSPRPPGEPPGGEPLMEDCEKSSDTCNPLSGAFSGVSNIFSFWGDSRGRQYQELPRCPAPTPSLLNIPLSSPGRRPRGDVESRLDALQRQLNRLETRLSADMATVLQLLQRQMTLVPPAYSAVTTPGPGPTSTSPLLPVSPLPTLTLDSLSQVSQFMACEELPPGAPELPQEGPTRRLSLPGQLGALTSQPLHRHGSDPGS
Method in brief: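 U2OS cells expressing the channel were plated at 1000 cells/well, incubated overnight at 37 C, then loaded with FluxOR II thallium-sensitive dye for 1 h at room temperature in the dark, with a further 10 min at room temperature before stimulation.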

[15] = qHTS assay to identify small molecule antagonists of the TGF-beta/Smad signaling pathway - cell viability counter screen (AID 1346824); also: nearly all actives have a fitted effect of over 50% in size
Method in brief: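 SBE-bla HEK 293T cells, incubated overnight, then compound plus 0.25 ng/mL TGF-beta1 (stock added) for 5 hr at 37 C. Viability was read in the same wells by CellTiter-Glo luminescence after 30 min at room temperature.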

[16] = biological target: Nuclear receptor subfamily 1 group I member 2 (Rattus norvegicus) (UniProt Q9R1A7); test: Rat pregnane X receptor (rPXR) activation by small molecules, qHTS assay (AID 1346983); conditions: rPXR luciferase reporter cells, One-Glo luminescence, 24 h; max activation: stronger effect = higher value; also: nearly all actives have a fitted effect of over 20% in size; also: potency is read from the fitted curve at half-maximal effect
Sequence of Nuclear receptor subfamily 1 group I member 2 (Rattus norvegicus) (Q9R1A7 whole entry, looked up): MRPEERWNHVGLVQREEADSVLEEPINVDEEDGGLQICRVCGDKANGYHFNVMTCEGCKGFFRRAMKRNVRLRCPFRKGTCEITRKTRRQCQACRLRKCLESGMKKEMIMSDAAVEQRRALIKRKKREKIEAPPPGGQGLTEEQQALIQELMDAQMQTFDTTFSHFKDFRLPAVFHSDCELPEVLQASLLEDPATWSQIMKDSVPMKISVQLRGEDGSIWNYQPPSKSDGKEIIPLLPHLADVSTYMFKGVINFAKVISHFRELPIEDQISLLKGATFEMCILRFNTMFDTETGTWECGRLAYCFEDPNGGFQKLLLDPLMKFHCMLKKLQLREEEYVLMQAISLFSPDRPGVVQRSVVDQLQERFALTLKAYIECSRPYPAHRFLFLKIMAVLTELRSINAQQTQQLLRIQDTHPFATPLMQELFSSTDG
Method in brief: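 Cell-based rPXR activation assay: rPXR cells, 2,000 per well, rested 5hr at 37 C, then exposed to compounds in DMSO for 24 hr at 37 C. Luciferase activity read by One-Glo luminescence after 30 min at room temperature.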

[17] = Caspase-3/7 induction in CHO-K1 cells by small molecules, qHTS assay (AID 1346980); also: nearly all actives have a fitted effect of over 15% in size
Method in brief: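 Wild-type CHO-K1 cells exposed to compounds for 17hr at 37 C, 5% CO2. Caspase-3/7 activity then measured by Caspase-Glo 3/7 luminescence after 30min at room temperature.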

[18] = biological target: Nuclear receptor subfamily 1 group I member 2 (Homo sapiens) (UniProt O75469); test: Human pregnane X receptor (PXR) small molecule agonists, qHTS assay (AID 1346982); also: nearly all actives have a fitted effect of over 35% in size; also: potency is read from the fitted curve at half-maximal effect
Sequence of Nuclear receptor subfamily 1 group I member 2 (Homo sapiens) (O75469 whole entry, looked up): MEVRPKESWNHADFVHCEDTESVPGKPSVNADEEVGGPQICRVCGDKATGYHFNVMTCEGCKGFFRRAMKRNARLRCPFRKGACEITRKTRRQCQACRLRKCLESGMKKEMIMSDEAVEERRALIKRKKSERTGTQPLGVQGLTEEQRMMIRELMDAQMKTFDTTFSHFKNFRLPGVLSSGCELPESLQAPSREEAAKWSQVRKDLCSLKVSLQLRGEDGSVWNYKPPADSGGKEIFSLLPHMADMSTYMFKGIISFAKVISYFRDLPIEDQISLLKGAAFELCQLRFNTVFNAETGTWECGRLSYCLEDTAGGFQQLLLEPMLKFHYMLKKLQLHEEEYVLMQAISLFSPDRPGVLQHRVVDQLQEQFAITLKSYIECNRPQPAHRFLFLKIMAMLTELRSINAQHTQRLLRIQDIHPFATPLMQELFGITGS
Method in brief: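 Agonist mode qHTS: PXR-Luc HepG2 cells plated 5 hr before DMSO-dissolved compounds were pinned in, cultured 24 hr at 37 C, 5% CO2; ONE-Glo luminescence readout.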

[19] = biological target: Cytochrome P450 2C9 (Homo sapiens) (UniProt P11712); test: Cytochrome P450 Family 2 Subfamily C Member 9 (CYP2C9) small molecule antagonists: luciferase reporter qHTS assay (AID 1671198); also: nearly all actives have a fitted effect of over 50% in size; also: potency is read from the fitted curve at half-maximal effect
Sequence of Cytochrome P450 2C9 (Homo sapiens) (P11712 whole entry, looked up): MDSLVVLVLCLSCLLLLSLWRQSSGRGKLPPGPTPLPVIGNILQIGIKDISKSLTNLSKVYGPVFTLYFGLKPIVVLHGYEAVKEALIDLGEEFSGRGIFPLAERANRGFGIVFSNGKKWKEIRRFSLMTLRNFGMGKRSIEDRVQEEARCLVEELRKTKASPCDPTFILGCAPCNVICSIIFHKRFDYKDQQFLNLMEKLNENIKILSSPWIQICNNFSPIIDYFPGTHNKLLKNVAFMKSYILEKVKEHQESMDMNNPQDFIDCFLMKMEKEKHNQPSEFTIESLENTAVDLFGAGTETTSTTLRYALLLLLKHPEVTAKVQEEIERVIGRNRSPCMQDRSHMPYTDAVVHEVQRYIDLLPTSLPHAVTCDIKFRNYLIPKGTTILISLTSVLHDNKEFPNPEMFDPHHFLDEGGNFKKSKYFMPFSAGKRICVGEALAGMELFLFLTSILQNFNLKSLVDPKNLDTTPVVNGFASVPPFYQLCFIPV
Method in brief: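 P450-Glo proluciferin substrate with CYP2C9 enzyme; 10 min RT preincubation, then NADPH regeneration 1 h at 37C; luciferin detection reagent 20 min RT, luminescence in relative luminescence units.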

SMILES | Potency [1] | Potency [2] | Potency [3] | outcome [4] | Potency [5] | outcome [6] | Potency [7] | Potency [8] | Potency [9] | Potency [10] | Potency [11] | Potency [12] | Potency [13] | outcome [14] | Potency [15] | max activation [16] | Potency [16] | outcome [17] | Potency [18] | Potency [19]
COc1cc(Cc2cnc(N)nc2N)cc(OC)c1OC | inactive | inactive | inactive | inactive | inactive | inactive | inactive | inactive | inactive | inactive | inactive | inactive | 35.5 µM (active) and inactive | inactive |  |  |  |  |  | 
N[C@@H](Cc1cc(I)c(Oc2cc(I)c(O)c(I)c2)c(I)c1)C(=O)O | inactive |  | inactive | inactive |  |  | inactive | inactive | inactive | inactive | inactive | inactive |  | inactive | inactive | -0.369% (inactive) |  |  |  | 
C[C@H]1C[C@@H]2[C@H]([C@@H](O)C[C@@]3(C)[C@H]2CC[C@]3(O)C(=O)CO)[C@@]2(C)C=CC(=O)C=C12 | inactive | inactive | inactive | inactive |  |  | inactive | inactive | inactive | inactive |  |  | inactive | inactive |  |  | 1.58 µM (active) |  |  | 
O=C1CCC(N2C(=O)c3ccccc3C2=O)C(=O)N1 (stereo not drawn) | inactive | inactive | inactive | inactive | inactive | inactive | inactive | inactive | inactive | inactive |  | inactive | inactive | inactive |  |  |  | inactive | inactive | 
c1ccc2scnc2c1 | inactive | inactive | inactive | inactive |  |  | inactive | inactive | inactive | inactive | inactive | inactive |  | inactive |  |  |  | inactive | inactive | inactive
Nc1ccccc1[N+](=O)[O-] | inactive | inactive | inactive | inactive | inactive | inactive | inactive | inactive | inactive | inactive | inactive | inactive | 35.9 µM (active) | inactive |  |  |  |  | inactive | inactive
O=[N+]([O-])c1ccc(/C=C/c2ccc([N+](=O)[O-])cc2S(=O)(=O)O)c(S(=O)(=O)O)c1 | inactive | inactive | inactive | inactive | inactive | inactive | inactive | inactive | inactive |  | inactive | inactive | inactive | inactive |  |  |  | inactive | inactive | 
CCCCCCCCCCCCS | inactive | inactive | inactive | inactive | inactive | inactive | inactive | inactive | inactive | inactive | inactive | inactive | inactive | inactive |  |  |  |  | inactive | inactive
c1ccc(OCCOc2ccccc2)cc1 | inactive | inactive | inactive | inactive |  |  | inactive | inactive | inactive | inactive | inactive | 5.02 µM (active) and 5.03 µM (active) | 15.9 µM (active) and 20 µM (active) | inactive |  |  |  | inactive | 61.1 µM (active) and 24.3 µM (active) | 28.2 µM (active) and 22.4 µM (active)
CN(C)CCC(c1ccc(Cl)cc1)c1ccccn1 (stereo not drawn) | 54.6 µM (active) |  | inactive | inactive | inactive | inactive | 44.7 µM (active) | inactive | inactive | inactive |  |  |  |  | inactive |  |  | inactive |  | 
CC1=C(C)S(=O)(=O)CCS1(=O)=O |  | inactive | inactive | inactive | inactive | inactive |  | inactive |  |  | inactive | 69.7 µM (active) and inactive | inactive | inactive | inactive |  |  |  | inactive | 
Cc1cccc(O)c1 | inactive | inactive | inactive | inactive |  |  | inactive | inactive | inactive | inactive | inactive | inactive |  | inactive |  |  |  | inactive | inactive | 
CCCSc1ccc2nc(NC(=O)OC)[nH]c2c1 |  | inactive | inactive | inactive | inactive | inactive | inactive | 0.969 µM (active) |  | inactive | inactive | inactive | 5.64 µM (active) and 5.75 µM (active) | inactive | inactive |  |  | inactive |  | 
